# Data taken from PubChem BioAssay (NCATS).
# Records with an inconclusive call do not appear. Entries that show only a call come without a potency. Activity calls are given as the source filed them. The call rests on the fitted dose curve; in most records, active means well fitted curve in the direction sought with a large enough effect; inconclusive means small, poorly fitted or top-dose-only effect, or another doubt; inactive means no such curve, though single readings can be large; an effect the other way counts as inactive or inconclusive.
# Legend:
# [1] = qHTS of pediatric cancer cell lines to identify multiple opportunities for drug repurposing: Primary screen for LAN-5 cells (AID 1347100); further: potency means the concentration at half of the fitted maximal effect
# Procedure, shortened: (§1)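 Cells (500-1,000/well) rested 5 h, then received compounds for 48 h; metabolically active cells were measured by CellTiter-Glo luminescence. Final concentrations spanned up to 46 µM (MIPE, 11-point) or 0.59 nM-46 µM (NPC, 8-point) in primary screens, 11-point in follow-ups.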
# [2] = qHTS of pediatric cancer cell lines to identify multiple opportunities for drug repurposing: Primary screen for Rh18 cells (AID 1347102); further: nearly all actives have a fitted effect of over 65% in size; further: potency means the concentration at half of the fitted maximal effect
# Procedure, shortened: as §1
# [3] = qHTS of pediatric cancer cell lines to identify multiple opportunities for drug repurposing: Primary screen for OHS-50 cells (AID 1347103); further: nearly all actives have a fitted effect of over 40% in size; further: potency means the concentration at half of the fitted maximal effect
# Procedure, shortened: as §1
# [4] = qHTS of pediatric cancer cell lines to identify multiple opportunities for drug repurposing: Primary screen for RD cells (AID 1347104); further: nearly all actives have a fitted effect of over 55% in size; further: potency means the concentration at half of the fitted maximal effect
# Procedure, shortened: (§2)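 Quantitative HTS format: each compound titrated (MIPE 11 points from 0.78 nM, NPC 8 points from 0.59 nM) onto cells plated 5 hours earlier. After 48 h at 37 degrees C, CellTiter-Glo luminescence was recorded.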
# [5] = qHTS of pediatric cancer cell lines to identify multiple opportunities for drug repurposing: Primary screen for control Hh wild type fibroblast cells (AID 1347106);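 further: series mostly up to about 46 µM; a drop in luminescence marks cytotoxicity and a rise apparent proliferation; nearly all actives have a fitted effect of over 55% in size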
# Procedure, shortened: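 Cells (500-1,000/well) in growth media were settled 5 h at 37 degrees C, then given compounds for 48 h. Viability was read as CellTiter-Glo luminescence. Primary runs used MIPE at 11 points (0.78 nM-46 µM) and NPC at 8 points (0.59 nM-46 µM); follow-ups used 11 points.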
# [6] = qHTS of pediatric cancer cell lines to identify multiple opportunities for drug repurposing: Primary screen for Rh30 cells (AID 1347107); further: nearly all actives have a fitted effect of over 75% in size; further: potency means the concentration at half of the fitted maximal effect
# Procedure, shortened: as §1
# [7] = qHTS of pediatric cancer cell lines to identify multiple opportunities for drug repurposing: Primary screen for Rh41 cells (AID 1347108); further: nearly all actives have a fitted effect of over 70% in size; further: potency means the concentration at half of the fitted maximal effect
# Procedure, shortened: as §2
# [8] = qHTS of pediatric cancer cell lines to identify multiple opportunities for drug repurposing: Primary screen for MG 63 (6-TG R) cells (AID 1347105); further: nearly all actives have a fitted effect of over 50% in size; further: potency means the concentration at half of the fitted maximal effect
# Procedure, shortened: as §2
# [9] = qHTS of pediatric cancer cell lines to identify multiple opportunities for drug repurposing: Confirmatory screen for NB1643 cells (AID 1347109); further: potency means the concentration at half of the fitted maximal effect; nearly all actives have a fitted effect of over 45% in size
# Procedure, shortened: as §1
# [10] = qHTS of pediatric cancer cell lines to identify multiple opportunities for drug repurposing: Confirmatory screen for A673 cells (AID 1347110);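 further: potency means the concentration at half of the fitted maximal effect; cells exposed to compound for 48 h before the viability read; nearly all actives have a fitted effect of over 65% in size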
# Procedure, shortened: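 A673 cells seeded at 500-1,000 cells/well, rested 5 h, then dosed; primary MIPE 11-point (0.78 nM to 46 µM), NPC (0.59 nM to 46 µM); confirmatory 11-point. CellTiter-Glo luminescence after 48 h.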
# [11] = qHTS of pediatric cancer cell lines to identify multiple opportunities for drug repurposing: Confirmatory screen for SK-N-MC cells (AID 1347111);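 further: potency means the concentration at half of the fitted maximal effect; cells exposed to compound for 48 h before the readout; nearly all actives have a fitted effect of over 70% in size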
# Procedure, shortened: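 Seed 500-1,000 cells/well; rest 5 h at 37 degrees C. Pin-transfer compounds, 11-point titration. Incubate 48 h. Add CellTiter-Glo, 15 min RT, read luminescence.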
# [12] = qHTS of pediatric cancer cell lines to identify multiple opportunities for drug repurposing: Confirmatory screen for LAN-5 cells (AID 1347113); further: nearly all actives have a fitted effect of over 65% in size; further: potency means the concentration at half of the fitted maximal effect
# Procedure, shortened: as §1
# [13] = qHTS of pediatric cancer cell lines to identify multiple opportunities for drug repurposing: Confirmatory screen for DAOY cells (AID 1347114); further: nearly all actives have a fitted effect of over 65% in size; further: potency means the concentration at half of the fitted maximal effect
# Procedure, shortened: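 Viability measured as metabolically active cells via CellTiter-Glo luminescence following 48 hours of compound exposure, 11-point dilutions in confirmatory testing. 500-1,000 cells/well plated 5 hours before dosing; controls were DMSO and 2.3 µM bortezomib.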
# [14] = qHTS of pediatric cancer cell lines to identify multiple opportunities for drug repurposing: Confirmatory screen for NB-EBc1 cells (AID 1347115);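 further: potency means the concentration at half of the fitted maximal effect; cells exposed to compound for 48 h before the viability read; nearly all actives have a fitted effect of over 45% in size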
# Procedure, shortened: as §1
# [15] = qHTS of pediatric cancer cell lines to identify multiple opportunities for drug repurposing: Confirmatory screen for BT-37 cells (AID 1347117); further: potency means the concentration at half of the fitted maximal effect; nearly all actives have a fitted effect of over 55% in size
# Procedure, shortened: as §1
# [16] = qHTS of pediatric cancer cell lines to identify multiple opportunities for drug repurposing: Confirmatory screen for TC32 cells (AID 1347118)
# Procedure, shortened: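 qHTS, TC32, 48 h drug treatment, CellTiter-Glo luminescence as a proxy for metabolically active cells; primary top concentration 46 µM (MIPE 11-pt, NPC 8-pt); confirmatory 11-pt.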
# [17] = qHTS of pediatric cancer cell lines to identify multiple opportunities for drug repurposing: Confirmatory screen for MG 63 (6-TG R) cells (AID 1347119); further: nearly all actives have a fitted effect of over 55% in size; further: potency means the concentration at half of the fitted maximal effect
# Procedure, shortened: as §1
structure (smiles),measurement,setting,value
COc1cc(Cl)cn2c(-c3cccc(NC4CNC4)n3)cnc12,Potency,[1],16.6 µM (active)
same,Potency,[2],inactive
same,Potency,[3],12.2 µM (active)
same,Potency,[4],inactive
same,Potency,[5],inactive
NC(=O)c1noc([C@H](CCCC2CCCCC2)CC(=O)NO)n1,Potency,[1],14.8 µM (active)
same,Potency,[2],13.2 µM (active)
same,Potency,[3],7.69 µM (active)
same,Potency,[5],inactive
same,Potency,[6],18.7 µM (active)
same,Potency,[7],14.8 µM (active)
NC(=O)c1ncn([C@@H]2O[C@H](CO)[C@@H](O)[C@@H]2O)n1,Potency,[1],inactive
same,Potency,[2],inactive
same,Potency,[3],inactive
same,Potency,[4],inactive
same,Potency,[8],inactive
same,Potency,[5],inactive
same,Potency,[6],inactive
same,Potency,[7],inactive
Cc1cccc2c1CC[C@H](CN1CCC(c3c(Cl)cccc3Cl)CC1)C[C@@H]2O,Potency,[1],18.7 µM (active)
same,Potency,[2],inactive
same,Potency,[3],5.44 µM (active)
same,Potency,[8],inactive
same,Potency,[5],inactive
same,Potency,[6],inactive
COc1c(C)cnc(Cn2cnc3c(Cl)nc(N)nc32)c1C,Potency,[1],0.166 µM (active)
same,Potency,[2],0.332 µM (active)
same,Potency,[3],0.432 µM (active)
same,Potency,[6],inactive
same,Potency,[7],1.18 µM (active)
Cc1ccc(NC(=O)c2cccc(N(C)C)c2)cc1NC(=O)c1ccc(O)cc1,Potency,[1],2.96 µM (active)
same,Potency,[2],inactive
same,Potency,[3],inactive
same,Potency,[4],2.64 µM (active)
same,Potency,[5],inactive
same,Potency,[7],2.96 µM (active)
CC1(C)CC(=O)c2c(C(F)(F)F)nn(-c3ccc(C(N)=O)c(NC4CCC(O)CC4)c3)c2C1 (stereo not drawn),Potency,[1],0.148 µM (active)
same,Potency,[2],0.264 µM (active)
same,Potency,[3],0.306 µM (active)
same,Potency,[4],0.0743 µM (active)
same,Potency,[7],0.296 µM (active)
same,Potency,[9],0.165 µM (active)
same,Potency,[10],0.147 µM (active)
same,Potency,[11],0.165 µM (active)
same,Potency,[12],0.185 µM (active)
same,Potency,[13],inactive
same,Potency,[14],0.261 µM (active)
same,Potency,[15],0.104 µM (active)
same,Potency,[16],0.165 µM (active)
CCc1cc(-c2n[nH]c(C)c2-c2ccc3c(c2)OCCO3)c(O)cc1O,Potency,[1],5.9 µM (active)
same,Potency,[2],6.62 µM (active)
same,Potency,[3],9.68 µM (active)
same,Potency,[5],inactive
same,Potency,[6],inactive
CN1C(=O)C[C@H](C(=O)N[C@@H](Cc2cnc[nH]2)C(=O)N2CCC[C@@H]2C(N)=O)NC1=O,Potency,[1],20.9 µM (active)
same,Potency,[2],inactive
same,Potency,[3],inactive
same,Potency,[8],inactive
same,Potency,[5],inactive
same,Potency,[6],inactive
C[C@]12C=CC(=O)C=C1CC[C@@H]1[C@@H]2[C@@H](O)C[C@@]2(C)[C@@H]1CC[C@]2(O)C(=O)CO,Potency,[1],23.5 µM (active)
same,Potency,[2],inactive
same,Potency,[3],inactive
same,Potency,[4],inactive
same,Potency,[8],inactive
same,Potency,[5],inactive
same,Potency,[6],inactive
CC1=C[C@@H]2[C@@H]([C@@H](O)C[C@@]3(C)[C@H]2C[C@@H](C)[C@]3(O)C(=O)CO)[C@@]2(C)Cc3cnn(-c4ccccc4)c3C=C12,Potency,[1],23.5 µM (active)
same,Potency,[2],inactive
same,Potency,[4],29.6 µM (active)
same,Potency,[5],inactive
same,Potency,[10],23.3 µM (active)
same,Potency,[11],9.27 µM (active)
same,Potency,[13],inactive
same,Potency,[16],10.4 µM (active)
CNC(=O)[C@H](Cc1ccccc1)NC(=O)[C@H](CC(C)C)[C@H](CSc1cccs1)C(=O)NO,Potency,[1],inactive
same,Potency,[2],inactive
same,Potency,[8],inactive
same,Potency,[5],inactive
CCC(C)SSc1ncc[nH]1 (stereo not drawn),Potency,[1],14.8 µM (active)
same,Potency,[3],15.3 µM (active)
same,Potency,[4],26.4 µM (active)
same,Potency,[8],23.5 µM (active)
same,Potency,[5],inactive
same,Potency,[6],inactive
same,Potency,[9],18.5 µM (active)
same,Potency,[11],8.27 µM (active)
same,Potency,[12],13.1 µM (active)
same,Potency,[16],13.1 µM (active)
same,Potency,[17],20.8 µM (active)
Nc1ccn([C@@H]2O[C@H](CO)[C@@H](O)[C@H]2O)c(=O)n1,Potency,[1],0.0935 µM (active)
same,Potency,[3],13.7 µM (active)
same,Potency,[4],inactive
same,Potency,[8],inactive
same,Potency,[5],inactive
same,Potency,[6],inactive
same,Potency,[7],inactive
same,Potency,[10],0.657 µM (active)
same,Potency,[11],2.61 µM (active)
same,Potency,[13],inactive
same,Potency,[14],3.29 µM (active)
same,Potency,[15],0.329 µM (active)
same,Potency,[16],0.329 µM (active)
same,Potency,[17],inactive
CCC(=C(CC)c1ccc(O)cc1)c1ccc(O)cc1,Potency,[1],16.6 µM (active)
same,Potency,[3],30.6 µM (active)
same,Potency,[8],18.7 µM (active)
same,Potency,[5],inactive
same,Potency,[6],inactive
same,Potency,[7],inactive
COc1ccc(Cn2ccc3ccc(C(=O)NO)cc32)cc1,Potency,[1],20.9 µM (active)
same,Potency,[2],inactive
same,Potency,[8],inactive
same,Potency,[5],inactive
same,Potency,[7],inactive
CC(C)n1c(C=C[C@H](O)C[C@H](O)CC(=O)O)c(-c2ccc(F)cc2)c2ccccc21,Potency,[1],inactive
same,Potency,[3],4.32 µM (active)
same,Potency,[8],1.48 µM (active)
same,Potency,[6],inactive
same,Potency,[7],inactive
same,Potency,[10],4.65 µM (active)
same,Potency,[11],23.3 µM (active)
same,Potency,[12],inactive
same,Potency,[13],3.69 µM (active)
same,Potency,[15],14.7 µM (active)
same,Potency,[16],16.5 µM (active)
same,Potency,[17],3.29 µM (active)
CC(=O)OCC(=O)[C@@]1(O)CC[C@H]2[C@@H]3CCC4=CC(=O)C=C[C@]4(C)[C@@H]3[C@@H](O)C[C@@]21C,Potency,[1],inactive
same,Potency,[2],inactive
same,Potency,[8],inactive
same,Potency,[5],inactive
same,Potency,[6],inactive
CCn1c(-c2nonc2N)nc2cncc(CNC3CCNCC3)c21,Potency,[1],20.9 µM (active)
same,Potency,[3],inactive
same,Potency,[5],inactive
O=C(Nc1cccc(Cl)c1)Nc1ncc(CCNc2ncnc3ccsc23)s1,Potency,[1],0.132 µM (active)
same,Potency,[3],7.69 µM (active)
same,Potency,[5],inactive
COc1c(C)c2c(c(O)c1CC=C(C)CCC(=O)O)C(=O)OC2,Potency,[1],3.32 µM (active)
same,Potency,[2],inactive
same,Potency,[5],inactive
same,Potency,[6],inactive
same,Potency,[7],inactive
